Laboratory results taken from ChEMBL document CHEMBL3988442, “University of Dundee, Small-Polar-MMV Screening Library” (2021).

Columns and labels:
[1] = molecular target: T1, Aspartate--tRNA(Asp/Asn) ligase (Mycobacterium tuberculosis (strain ATCC 25618 / H37Rv)) (UniProt P9WFW3); experiment: Assay for Asp RNA synthetase-1 from Mycobacterium tuberculosis; type: functional; set-up: scale not given: direction of the effect not stated beside the values; conditions: 30 µM; note: in the data most compounds retested in dose-response had high values
T1 sequence (whole entry): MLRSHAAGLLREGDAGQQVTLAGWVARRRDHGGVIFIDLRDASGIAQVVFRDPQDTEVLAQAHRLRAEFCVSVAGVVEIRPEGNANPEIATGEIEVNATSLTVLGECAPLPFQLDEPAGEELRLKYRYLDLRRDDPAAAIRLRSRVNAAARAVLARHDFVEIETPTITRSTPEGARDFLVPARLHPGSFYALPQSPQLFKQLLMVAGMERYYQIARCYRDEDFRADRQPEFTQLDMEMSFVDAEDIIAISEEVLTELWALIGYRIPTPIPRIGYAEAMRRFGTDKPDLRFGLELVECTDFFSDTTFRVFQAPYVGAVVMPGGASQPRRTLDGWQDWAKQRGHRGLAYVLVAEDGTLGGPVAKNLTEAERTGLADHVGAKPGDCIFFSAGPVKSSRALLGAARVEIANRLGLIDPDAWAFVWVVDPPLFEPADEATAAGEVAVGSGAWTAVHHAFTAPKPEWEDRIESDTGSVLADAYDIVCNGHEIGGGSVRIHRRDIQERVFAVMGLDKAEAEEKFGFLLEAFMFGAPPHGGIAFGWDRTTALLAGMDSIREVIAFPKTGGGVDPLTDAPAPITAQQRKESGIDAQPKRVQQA

[2] = molecular target: Shiga toxin 2 (Escherichia coli O157:H7) (UniProt P09385+P09386); experiment: E. coli 0.157:H7 Shiga Toxin SOP - stx2 screening assay; type: functional; set-up: scale not given: direction of the effect not stated beside the values; conditions: 30 µM

Row | Compound | Percent Effect [1] [%] | Percent Effect [2] [%]
1 | O=S(=O)(c1cccs1)N1CCCn2nnc(CN3CCCCC3)c2C1 | 5.59 | -16.9
2 | O=C(CN1CCCCCCC1=O)NCc1ccccn1 | -0.137 | -35.3
3 | Cc1cncc(C2CCCN(C(=O)c3c[nH]c(=O)[nH]c3=O)C2)n1 (stereo not given) | 3.87 | 26.6
4 | Cc1cc(C)c(CNC(=O)NCC2CCCO2)c(=O)[nH]1 (stereo not given) | -3.97 | 24.8
5 | CCC1=N[C@@]2(CC[C@@H]3CN(Cc4ccccc4F)C[C@@H]32)C(=O)N1CC | 3.79 | -13.9
6 | CC(=O)c1cc(CN2C[C@H]3CC[C@@H]2CN(S(=O)(=O)N(C)C)C3)cs1 | -1.45 | -57.1
7 | O=C(NCCn1ccc(-c2ccncc2)n1)c1ccncc1 | 1.52 | -65.9
8 | Cc1csc(N2CCN(Cc3cnc(C)s3)CC2C)n1 (stereo not given) | 3.68 | 13.7
9 | O=C(CCc1nc2cccnc2[nH]1)NCc1ccc2c(c1)OCO2 | 0.0581 | -41.8
10 | O=C1OCCN1CCc1nc(-c2cc3c4c(c2)CC(=O)N4CCC3)cs1 | 1.61 | 9.08
11 | COCCN1C(=O)CC(N2CCN(c3ccc(F)cc3)CC2)C1=O (stereo not given) | 1.23 | -24.6
12 | Cc1ccc(SCC2CNc3nc4ccccc4c(=O)n32)c(C)c1 (stereo not given) | 0.0228 | 9.77
13 | Cc1ccccc1-c1cc(NC(=O)CC(C)C)n(CCO)n1 | -0.569 | -1.82
14 | Cc1cc(C)n(C2CN(CC(=O)NC3CCOCC3)C2)n1 | -1.88 | -2.98
15 | CN1CCN(Cc2ccccc2CNC(=O)c2ccc(Br)cc2F)CC1 | 2.64 | -9.7
16 | O=S(=O)(C1CC1)N1C[C@H]2CCC[C@@]2(COc2ccccn2)C1 | 4.47 | -32.7
17 | Cc1nnc2n1CCN(C(=O)c1cn(-c3ccccc3Cl)nn1)C2 | -0.98 | -42.4
18 | Cc1noc(C)c1C(=O)NCC(C)N(C)C (stereo not given) | 1.84 | 30.6
19 | CCCc1noc(CCC(=O)N2CCCC2c2noc(C3CC3)n2)n1 (stereo not given) | -2.66 | 6.31
20 | Cc1cc(C(=O)N2C[C@@H](C(=O)O)[C@H](c3ccccc3C)C2)c(C)o1 | 6.11 | -22
21 | COc1cc(CN(C)C(=O)NCCC2CCCO2)ccc1SC (stereo not given) | -3.98 | -6.71
22 | Cc1ccc(N2CC[C@H]3OCC[C@@]3(C(=O)NC(C)C)C2)nn1 | -2.66 | 7.17
23 | CCOC(=O)N1CCN(c2nc(NCCCO)c3ccccc3n2)CC1 | 1.68 | -29.9
24 | O=C(NCCCn1cncn1)NCC(c1ccco1)N1CCCCC1 (stereo not given) | 7.12 | 18.2
25 | Cc1ncc2c(n1)CN(CC(=O)Nc1ccncc1)CC2 | -0.281 | 5.69

Row | Compound | Percent Effect [1] [%] | Percent Effect [2] [%]
26 | CC1CCCN(CC(=O)N2CCC(c3ncc4c(n3)CCNC4)CC2)C1 (stereo not given) | -2.22 | -1.44
27 | N#Cc1ccccc1N1CCCN(C(=O)CCn2cccn2)CC1 | -10.7 | 3.42
28 | CC(C)N(C)Cc1cnc2n1CCN(C(=O)NC1CCCC1)C2 | -1.4 | -28.1
29 | CC(O)CN1CCN(Cc2cccc(C(=O)N(C)C)c2)CC1 (stereo not given) | -6.5 | -1.9
30 | COc1ccc2c(c1)CCN(CCC(=O)NC1CCCCC1)CC2 | -0.993 | -9.64
31 | Cn1nc(COc2cccnc2)c2c1CCN(c1cnccn1)C2 | 10.9 | 7.98
32 | COCCN(CCc1ccccc1)Cc1nc2c(cnn2C)c(=O)[nH]1 | 1.95 | 29.5
33 | Cc1cnn(CCC(=O)N2CCCN(c3cccnn3)CC2)c1 | -0.568 | -11.6
34 | O=C(c1cccc(Cl)c1)N1CCCn2c(CN3CCCCC3)nnc2C1 | -2.93 | -13.3
35 | COC1CCN(C(=O)CCc2c(C)nc3ccnn3c2C)CC1 | -6.77 | 21
36 | O=C(CC1CC1)NCc1cn2c(n1)CN(CC1CC1)CC2 | 4.87 | -4.42
37 | CNc1ccc(CC2CCCN(C(=O)c3cncnc3C)C2)nn1 (stereo not given) | 0.485 | 29.8
38 | Cc1csc(N2CCCN(C(=O)c3c(C)oc(C)c3C)CC2)n1 | -1.31 | -3.9
39 | Cc1cccc(C)c1OCCNC(=O)NC(C)c1nncn1C (stereo not given) | -2.19 | -46.4
40 | Clc1ccc2oc(C3CCN(Cc4cccnc4)CC3)nc2c1 | 1.26 | -46.7
41 | O=C(NCCNc1cnccn1)N1CCN(Cc2cccnc2)CC1 | -4.35 | -68.8
42 | O=C(N[C@@H]1CN(c2ncccn2)[C@@H]2CCCO[C@@H]21)c1cnccn1 | 7.31 | 2.14
43 | CC(C)n1ncc2c1NC(=O)CC21C(=O)Nc2c(Cl)cccc21 (stereo not given) | 4.56 | -7.34
44 | Cc1cnn(CCNCc2nc(COc3ccc(F)cc3)no2)c1 | -1.72 | 16.3
45 | CN1CC[C@H](c2ccccc2)[C@@H]2[C@H]1CCCCN2C(=O)c1cnccn1 | -3.68 | 3.52
46 | CC(=O)N1N=C(c2ccccc2)OC1C(=O)NCCC1=CCCCC1 (stereo not given) | 0.28 | 22.5
47 | CCCc1nc(N2CCN(CC)CC2)c2c(n1)c(C)nn2CC | 11.2 | -8.6
48 | Cc1nc(C)n(CC2CCCN(CCc3ccncc3)C2)n1 (stereo not given) | 0.891 | -14.2
49 | CC(Cc1ccco1)NC(=O)Nc1ccc(N2CCOCC2)nc1 (stereo not given) | -3.59 | 15
50 | COc1ccc2nnc(CCCC(=O)NCCC3=CCCCC3)n2n1 | 0.319 | -54.6

Row | Compound | Percent Effect [1] [%] | Percent Effect [2] [%]
51 | CN(CCC#N)C(=O)CN1CCCC1c1ccsc1 (stereo not given) | 2.1 | 22
52 | Cc1cc2c(cc1C(=O)N1CC[C@H](CO)[C@@H](O)C1)OCCO2 | -0.915 | 8.21
53 | O=C(c1cscn1)N1CCC2(CCN(Cc3nccs3)C2)CC1 | 1.85 | -5.87
54 | NC(=O)c1cc(C2CCCN(CCOCC(F)(F)F)C2)n[nH]1 (stereo not given) | -1.37 | -3.62
55 | CC1CN(C(=O)CN(Cc2ccco2)C2CC2)CCO1 (stereo not given) | 3.17 | 18.9
56 | Cc1nccn1C1CCCN(C(=O)c2cc3ccccc3[nH]2)C1 (stereo not given) | 0.714 | 0.146
57 | COc1cccc(C(=O)NCC(O)c2cccs2)c1 (stereo not given) | -4.63 | 2.93
58 | Cn1cc(CN2CCCC23CCN(C(=O)c2cccn2C)CC3)cn1 | -4.47 | -10.8
59 | Cc1cnn(CC2CCCCN2C(=O)c2ccc3[nH]nnc3c2)c1 (stereo not given) | 0.548 | 30.9
60 | NC(=O)c1ccc(N2CCCCC2)c(NC(=O)c2cc(Br)ccc2F)c1 | 11 | -50.5
61 | CCc1nnc2n1CCN(Cc1csc(-c3cnn(C)c3)n1)C2 | 6.46 | -29.4
62 | O=C(C1CCS(=O)(=O)C1)N1CCN(c2cnccn2)CC1 (stereo not given) | 0.204 | 25.5
63 | c1cc(OCc2ccc3c(c2)OCO3)ccc1CNC1CC1 | -1.47 | -108
64 | N#Cc1ccc(C(=O)NCCCNc2ccc(C(F)(F)F)cn2)cc1 | -4.52 | 28.9
65 | NC(=O)C1CCN(c2nc3nccc(-c4ccccn4)c3c(=O)[nH]2)CC1 | 1.02 | 2.69
66 | COCc1ccccc1CNCc1c(C)nn(C)c1N(C)C | 0.533 | 22.6
67 | O=C(NCC(=O)N1CCCCC1)c1ccoc1 | 6.71 | -16.3
68 | O=C(C1CCN(c2snc3ccccc23)CC1)N1CCCCCC1 | 3.13 | -32.4
69 | CC(O)CN1CCC(CNCc2cccc(Br)c2)CC1 (stereo not given) | -1.97 | 18.9
70 | CN(CC1COc2ccccc2O1)C(=O)NCCCn1ccnc1 (stereo not given) | -0.767 | 11.4
71 | Cc1ccc(CN2CC3(CCN(C(=O)c4cscn4)C3)C2)s1 | -2.67 | -39.3
72 | CN1CCCC1c1ccc(C(=O)N2CCc3ccccc3C2)s1 (stereo not given) | -5.54 | -38.1
73 | CCS(=O)(=O)N1CCC2(CC1)CN(Cc1ccccn1)C(=O)CO2 | 0.198 | -10.6
74 | Cc1n[nH]c(C2CN(C(=O)c3ccco3)CCO2)n1 (stereo not given) | 2.88 | 5.26
75 | Cc1cccc(OCCC(=O)N2CCCN(C(N)=O)CC2)c1C | 0.542 | 7.91

Row | Compound | Percent Effect [1] [%] | Percent Effect [2] [%]
76 | Cc1cc(C[C@@H]2CCC[C@H]2NCc2ccccc2C(F)(F)F)on1 | 3.02 | 26
77 | CCC(CC)c1cc(C(=O)N2CCCC(n3cncn3)C2)on1 (stereo not given) | -5.51 | -2.33
78 | Cc1nn(C)c2c(NCCCn3cccn3)ncnc12 | -6.88 | -37.5
79 | O=S(=O)(C1CC1)N1CC[C@]2(C[C@@H](Oc3ccccn3)CO2)C1 | -1.12 | -6.89
80 | Cn1cc(CN2CCOC3(CCCN(C(=O)c4ccco4)C3)C2)cn1 (stereo not given) | -0.297 | -4.96
81 | O=C(NCCCn1cncn1)N1CCCC(N2CCCC2)C1 (stereo not given) | 3.5 | 0.153
82 | O=C(c1cccn1Cc1cccs1)N1CCN(C(=O)C2CC2)CC1 | 4.89 | -4.84
83 | Cn1c(Cn2cccn2)nnc1C1CCCN(c2ccncc2)C1 (stereo not given) | 1.37 | -3.13
84 | CCC(CC)C(CNC(=O)Nc1cc(C)nn1C)N1CCOCC1 (stereo not given) | -8.48 | -29.4
85 | CCOCCn1c(=O)[nH]c2cc(C(=O)N(C)CCc3cn[nH]c3)ccc21 | 0.279 | -26.7
86 | Cc1ncccc1OC1(C(=O)NCCNc2ccccc2)CCNCC1 | -0.792 | 6.67
87 | COC[C@@H]1CC[C@H]2[C@H](CCN2S(=O)(=O)c2ccc(F)cc2)O1 | 8.74 | -4.21
88 | CCN1CCC2(C=C(C(=O)NC3CC3)c3ccccc32)CC1 | -0.796 | 1.55
89 | CCCOc1ccc(CNC(=O)N2CCC(C(N)=O)C2)cc1 (stereo not given) | 0.4 | -0.133
90 | Cc1cnccc1CN1CC[C@@](C)(O)[C@H](Oc2ccccc2)C1 | -5.05 | -31
91 | COc1ccc(CN2C[C@@H](OCc3ccccn3)[C@H]3COC[C@H]32)cc1 | 3.47 | 12.7
92 | CNc1oc(-c2cc(S(=O)(=O)N3CCCCCC3)c(C)o2)nc1C#N | 2.56 | -18.8
93 | CCN(C(=O)c1ccc(-n2ncc(C#N)c2N)cc1)C1CCCC1 | 6.53 | 6.02
94 | CC(=O)N1CCCN(C(=O)c2ccn(-c3cccc(Cl)c3)n2)CC1 | 3 | 5.49
95 | CNS(=O)(=O)c1cc(C(=O)NC2CCOc3ccccc32)cc(C)c1C (stereo not given) | -2.19 | 3.19
96 | CCOCCOC(C)C(=O)NCc1cn2cc(Br)ccc2n1 (stereo not given) | 1.62 | -14.8
97 | CCc1noc(C(C)N(C)CC(=O)Nc2ccc(C)cc2)n1 (stereo not given) | 1.52 | -3.18
98 | CN(C)Cc1cnc2n1CCN(Cc1ccsc1)CC2 | -5.79 | -3.72
99 | CCc1nc(C2CCCN2C(=O)c2nccnc2N)no1 (stereo not given) | -4.3 | 8.58
100 | CS(=O)(=O)N1CCC(c2nnc3ccc(C(=O)N4CCCC4)cn23)C1 (stereo not given) | 2 | -10.4
